Records with an inconclusive call do not appear. Unmarked numbers belong to inactive results. The source made the active and inactive calls. Calls follow the shape of the dose curve; as a rule, active = well fitted cell-killing curve with a large enough effect in the repeat runs; inconclusive = weak or mixed curves, or effect the other way; inactive = flat fitted curve, though single readings scatter.
Experiment: cAMP Responsive Elements (CRE) small molecule antagonists, cell-based qHTS assay: qHTS cell viability counter screen (AID 2060913); also: nearly all actives have a fitted effect of over 40% in size; also: potency is read from the fitted curve at half-maximal effect
Settings: CRE-bla HEK293T viability, CellTiter-Glo luminescence, 5 h; series mostly up to 92.4 µM; viability change, negative = cytotoxic: at the top concentration
Method in brief: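 Viability of NKH477-stimulated (0.25 uM final) CRE-bla HEK293T cells is measured by CellTiter-Glo luminescence following 3 hrs compound exposure at 37 C.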
% is scaled to controls: 0 for no effect and ±100 for the full control effect.

| SMILES | viability change, negative = cytotoxic | Potency |
| --- | --- | --- |
| O=C(O)CNc1ccccc1 | 9.11% | – |
| CCCCCCCCCOC(=O)c1ccc(O)cc1 | – | 47.9 µM (active) |
| C(=C(c1ccccc1)c1ccccc1)c1ccccc1 | -7.31% | – |
| Cc1occc1C(=O)Nc1ccc(C(=O)N2CCC(F)(F)/C(=C\C(=O)N3CCC(N4CCCCC4)CC3)c3ccccc32)cc1 | -0.906% [at 42.5 µM] | – |
| COc1ccc(Cl)cc1C | 4.85% | – |
| O=C(c1ccccc1)c1ccc(O)cc1 | -12.6% | – |
| O=C(CCCN1CCN(c2ccccn2)CC1)c1ccc(F)cc1 | -13.2% [at 42.5 µM] | – |
| CCCC(=O)OC/C=C(\C)CCC=C(C)C | -0.184% | – |
| CCCCCCCCC(=O)O | – | inactive |
| CO[C@H]1C=CO[C@@]2(C)Oc3c(C)c(O)c4c(O)c(c(/C=N/N5CCN(C)CC5)c(O)c4c3C2=O)NC(=O)/C(C)=C\C=C[C@H](C)[C@H](O)[C@@H](C)[C@@H](O)[C@@H](C)[C@H](OC(C)=O)[C@@H]1C | – | inactive |
| BrCCCCCBr | 19.8% | – |
| C=CC(=O)OCC1CCCO1 (configuration not stated) | 0.589% | – |
| CCCCCCCCCCCCCCCCC(C(=O)O)C(O)(CC(=O)O)C(=O)O (configuration not stated) | -10.5% [at 42.5 µM] | – |
| C[C@H](CCC(=O)O)[C@H]1CC[C@H]2[C@@H]3[C@H](O)C[C@@H]4C[C@H](O)CC[C@]4(C)[C@H]3C[C@H](O)[C@]12C | -4.2% [at 42.5 µM] | – |
| CCC(=O)O[C@@H]1C[C@H]2CC[C@]1(C)C2(C)C | 2.68% | – |
| CN(C)/N=N/c1nc[nH]c1C(N)=O | – | inactive |
| CC1CCC(=O)C1=O (configuration not stated) | 3.25% | – |

Experiment: cAMP Responsive Elements (CRE) small molecule agonists, cell-based qHTS assay: qHTS cell viability counter screen (AID 2060914);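 also: viability read after 3 h of compound exposure; nearly all actives have a fitted effect of over 50% in size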
Settings: CRE-bla HEK293T viability, CellTiter-Glo luminescence, 5 h; series mostly up to 92.4 µM; activity change, negative = cytotoxicity: at the top concentration
Method in brief: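 HEK 293T CRE-bla; DMEM + 10% dialyzed FBS, 25 mM HEPES; 18 h pre-incubation; compound 3 h, 37 °C/5% CO2; CellTiter-Glo added after reporter read; luminescence after 30 min RT.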

| SMILES | activity change, negative = cytotoxicity | Potency |
| --- | --- | --- |
| Oc1ccc(Cc2ccccc2)cc1 | -10.9% | – |
| S=P(N1CC1)(N1CC1)N1CC1 | -2.01% | – |
| c1ccc2cc3c4ccccc4c4ccccc4c3cc2c1 | -14.1% | – |
| Cc1ncc([N+](=O)[O-])n1C | – | inactive |
| C/C=C/C(=O)O | – | inactive |
| CC(C)CCO | 10.3% | – |
| O=S(=O)(O)CO | -2.74% | – |
| O=[N+]([O-])c1cc([N+](=O)[O-])c2ccc(S(=O)(=O)O)cc2c1O | -6.38% | – |
| Cc1cn[nH]c1 | 9.54% [at 42.5 µM] | – |
| CC[Si](OC(C)=O)(OC(C)=O)OC(C)=O | – | inactive |
| CC(C)(CO)C(O)C(=O)NCCCO (configuration not stated) | 6.16% | – |
| C[C@]12CC[C@@H]3c4ccc(O)cc4C[C@@H](CCCCCCCCCS(=O)CCCC(F)(F)C(F)(F)F)[C@H]3[C@@H]1CC[C@@H]2O (some centres not stated) | – | inactive |
| OC1C(O)C(O)C(O)C(O)C1O (configuration not stated) | -1.43% | – |
| CC(=O)c1cnccn1 | 2.85% | – |
| O=C(O)[C@H](O)[C@@H](O)[C@H](O[C@@H]1O[C@H](CO)[C@H](O)[C@H](O)[C@H]1O)[C@H](O)CO | 3.12% [at 42.5 µM] | – |
| Cc1ccc(S(=O)(=O)NC(=O)NN2CCCCCC2)cc1 | – | inactive |
| CCCN1C[C@H](CSC)C[C@@H]2c3cccc4[nH]cc(c34)C[C@H]21 | 5.01% [at 42.5 µM] | – |
| Cc1cc(N)n(-c2ccccc2)n1 | 1.51% | – |
| CC(=O)OC/C=C(/C)CCC=C(C)C | 2.88% | – |
| O=C(O)c1cccc(Cl)n1 | 8.13% | – |

| SMILES | activity change, negative = cytotoxicity | Potency |
| --- | --- | --- |
| CC(Cc1ccccc1)(NC(=O)CN)c1ccccc1 (configuration not stated) | 21.1% [at 42.5 µM] | – |
| CCOC(=O)Cn1c(=O)sc2cccc(Cl)c21 | -19% | – |
| CCOC(=O)C1=C(C)NC(C)=C(C(=O)OC)C1c1cccc([N+](=O)[O-])c1 (configuration not stated) | 6.15% [at 42.5 µM] | – |
| O=C(O)CNc1ccccc1 | 5.88% | – |
| CCCCCCCCCOC(=O)c1ccc(O)cc1 | -10.3% | – |
| C(=C(c1ccccc1)c1ccccc1)c1ccccc1 | -21.7% | – |
| Cc1occc1C(=O)Nc1ccc(C(=O)N2CCC(F)(F)/C(=C\C(=O)N3CCC(N4CCCCC4)CC3)c3ccccc32)cc1 | 2.02% [at 42.5 µM] | – |
| COc1ccc(Cl)cc1C | -1.09% | – |
| O=C(c1ccccc1)c1ccc(O)cc1 | -7.3% | – |
| O=C(CCCN1CCN(c2ccccn2)CC1)c1ccc(F)cc1 | -11.2% [at 42.5 µM] | – |
| CCCC(=O)OC/C=C(\C)CCC=C(C)C | 0.62% | – |
| CCCCCCCCC(=O)O | – | inactive |
| CO[C@H]1C=CO[C@@]2(C)Oc3c(C)c(O)c4c(O)c(c(/C=N/N5CCN(C)CC5)c(O)c4c3C2=O)NC(=O)/C(C)=C\C=C[C@H](C)[C@H](O)[C@@H](C)[C@@H](O)[C@@H](C)[C@H](OC(C)=O)[C@@H]1C | – | inactive |
| BrCCCCCBr | -3.12% | – |
| C=CC(=O)OCC1CCCO1 (configuration not stated) | -1.89% | – |
| CCCCCCCCCCCCCCCCC(C(=O)O)C(O)(CC(=O)O)C(=O)O (configuration not stated) | -14.6% [at 42.5 µM] | – |
| C[C@H](CCC(=O)O)[C@H]1CC[C@H]2[C@@H]3[C@H](O)C[C@@H]4C[C@H](O)CC[C@]4(C)[C@H]3C[C@H](O)[C@]12C | 0.484% [at 42.5 µM] | – |
| CCC(=O)O[C@@H]1C[C@H]2CC[C@]1(C)C2(C)C | -2.74% | – |
| CN(C)/N=N/c1nc[nH]c1C(N)=O | – | inactive |
| CC1CCC(=O)C1=O (configuration not stated) | -1.09% | – |

From PubChem BioAssay (Tox21)
